{"source": "PubChem BioAssay (NCATS)", "note": "Records with an inconclusive call do not appear. The source made the active and inactive calls. Calls come from the whole dose curve; as a rule, active = well fitted inhibition curve with a large enough effect; inconclusive = small, poorly fitted or top-dose-only effect; inactive = no such curve, though single readings can be large or run the other way. Potency is the fitted concentration of half-maximal effect.", "data": [{"assay": "BET inhibitor-based combinations targeting novel dependencies in MECOM-rearranged (r) AML: SET-2 cell line (AID 2202231); note: nearly all actives have a fitted effect of over 35% in size;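 for viability: plate controls were DMSO treated cells for no effect and wells without cells for full effect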", "conditions": "SET-2 AML cells viability, CellTiter-Glo luminescence, 48 h; viability: active compounds read low, series mostly up to about 46 µM", "summary_of_the_method": "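Cells were plated at 500 per well and exposed to an 11-point dose series of each drug for 48 hr. Viability was measured by CellTiter-Glo luminescence, normalized to DMSO and empty-well controls, and summarized as AUC and per-cell-line Z-AUC.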", "values": [{"smiles": "NC(=O)c1ccc(I)c([N+](=O)[O-])c1", "viability": "105% (inactive)"}, {"smiles": "CC(C)c1ccc2oc3nc(N)c(C(=O)O)cc3c(=O)c2c1", "viability": "106% (inactive)"}, {"smiles": "c1coc(CNc2ncnc3nc[nH]c23)c1", "viability": "107% (inactive)"}, {"smiles": "CC(=O)Oc1cc2c(s1)CCN(C(C(=O)C1CC1)c1ccccc1F)C2", "note": "(configuration not stated)", "viability": "102% (inactive)"}, {"smiles": "COc1cc([C@H]2Oc3cc([C@H]4Oc5cc(O)cc(O)c5C(=O)[C@@H]4O)ccc3O[C@@H]2CO)ccc1O", "viability": "119% (inactive)"}, {"smiles": "COc1ccc(-c2coc3cc(O)cc(O)c3c2=O)cc1", "viability": "45.9% (inactive)"}, {"smiles": "CCC(c1ccc(O)cc1)C(CC)c1ccc(O)cc1", "note": "(configuration not stated)", "viability": "99.8% (inactive)"}, {"smiles": "CNC(=O)[C@H](Cc1ccccc1)NC(=O)[C@H](CC(C)C)[C@H](CSc1cccs1)C(=O)NO", "viability": "98.9% (inactive)"}, {"smiles": "CCC(C)(C)C(=O)O[C@H]1C[C@@H](C)C=C2C=C[C@H](C)[C@H](CC[C@@H]3C[C@@H](O)CC(=O)O3)[C@H]21", "viability": "103% (inactive)"}, {"smiles": "CC(C)Oc1ccc2c(=O)c(-c3ccccc3)coc2c1", "viability": "108% (inactive)"}, {"smiles": "CCCCOCCOc1nc(-c2ccc(C(=O)O)c(F)c2)sc1C", "viability": "85.8% (inactive)"}, {"smiles": "CCC(=O)O[C@]1(C(=O)CCl)[C@@H](C)C[C@H]2[C@@H]3CCC4=CC(=O)C=C[C@]4(C)[C@@]3(F)[C@@H](O)C[C@@]21C", "viability": "97.3% (inactive)"}, {"smiles": "N[C@H](CSC(c1ccccc1)(c1ccccc1)c1ccccc1)C(=O)O", "viability": "109% (inactive)"}, {"smiles": "O=c1cc(-c2ccccc2)oc2cc(O)cc(O)c12", "viability": "85.1% (inactive)"}, {"smiles": "CC[C@@H]1C(=O)N(C)c2cnc(Nc3ccc(C(=O)NC4CCN(C)CC4)cc3OC)nc2N1C1CCCC1", "Potency": "468 nM (active)"}, {"smiles": "CCOC(=O)O[C@]1(C(=O)OCCl)CC[C@H]2[C@@H]3CCC4=CC(=O)C=C[C@]4(C)[C@H]3[C@@H](O)C[C@@]21C", "Potency": "1050 nM (active)"}, {"smiles": "CCOc1cc(N)c(Cl)cc1C(=O)NCC1CN(Cc2ccc(F)cc2)CCO1", "note": "(configuration not stated)", "viability": "105% (inactive)"}, {"smiles": "CC(=O)O[C@]1(C(C)=O)CC[C@H]2[C@@H]3C=C(C)C4=CC(=O)CC[C@]4(C)[C@H]3CC[C@@]21C", "viability": "110% (inactive)"}, {"smiles": "Cc1ccc(NC(=O)c2cccc(N(C)C)c2)cc1NC(=O)c1ccc(O)cc1", "viability": "90.3% (inactive)"}, {"smiles": "COC(=O)C[C@](O)(CCCC(C)(C)O)C(=O)O[C@@H]1C(OC)=C[C@]23CCCN2CCc2cc4c(cc2[C@H]13)OCO4", "Potency": "148 nM (active)"}, {"smiles": "COc1ccc(C[C@@H](C)[C@@H](C)Cc2ccc(OC)c(OC)c2)cc1OC", "Potency": "18600 nM (active)"}, {"smiles": "CC(COc1ccccc1)N(CCCl)Cc1ccccc1", "note": "(configuration not stated)", "viability": "99.7% (inactive)"}, {"smiles": "CCCCC(=O)O[C@]1(C(=O)CO)[C@@H](C)C[C@H]2[C@@H]3CCC4=CC(=O)C=C[C@]4(C)[C@@]3(F)[C@@H](O)C[C@@]21C", "viability": "109% (inactive)"}, {"smiles": "CCN(c1ccccc1)c1cc(NC)[n+](C)c(C)n1", "viability": "117% (inactive)"}, {"smiles": "NCc1c[nH]c(=S)n1[C@H]1CCc2c(F)cc(F)cc2C1", "viability": "110% (inactive)"}, {"smiles": "COc1ccc(C(=O)CC(=O)c2ccc(C(C)(C)C)cc2)cc1", "viability": "107% (inactive)"}, {"smiles": "COc1ccccc1C(=O)Nc1cc2c(cc1N1CCCCC1)n(C)c(=O)n2C", "viability": "101% (inactive)"}, {"smiles": "CC[C@@H](C)[C@H](NC(=O)[C@H](CC1CCCCC1)NC(=O)c1ccno1)C(=O)N1CCC2(CCc3ccccc32)CC1", "viability": "50.5% (inactive)"}, {"smiles": "N=C(N)c1ccc2cc(OC(=O)c3ccc(N=C(N)N)cc3)ccc2c1", "viability": "105% (inactive)"}, {"smiles": "O=c1ncn2nc(Sc3ccc(F)cc3F)ccc2c1-c1c(Cl)cccc1Cl", "Potency": "20900 nM (active)"}, {"smiles": "CCCCCCCN(CC)CCCC(O)c1ccc(NS(C)(=O)=O)cc1", "note": "(configuration not stated)", "viability": "96.2% (inactive)"}, {"smiles": "CCOC(=O)c1c(C)n(C)c2ccc(O)cc12", "viability": "110% (inactive)"}, {"smiles": "CCN(CC)CCOc1ccc(Cc2ccccc2)cc1", "Potency": "16600 nM (active)"}, {"smiles": "C[C@]12CC[C@@H]3c4ccc(O)cc4C[C@@H](CCCCCCCCCS(=O)CCCC(F)(F)C(F)(F)F)[C@H]3[C@H]1CC[C@H]2O", "note": "(some centres not stated)", "Potency": "4680 nM (active)"}, {"smiles": "CN(C)c1ccc2cc(C(=O)N[C@@H](CCCN=C(N)CCl)C(=O)NCc3ccccc3)ccc2c1", "viability": "99.2% (inactive)"}, {"smiles": "Cc1nnc(NS(=O)(=O)c2ccc(N)cc2)s1", "viability": "113% (inactive)"}, {"smiles": "O=C(/C=C/N1C[C@H]2C[C@@H]1CN2c1ccccn1)c1ccccc1O", "Potency": "372 nM (active)"}]}]}
